# Test results from PubChem BioAssay AID686979 (National Center for Advancing Translational Sciences (NCATS), 2013).
# Values joined by “and” are separate entries in the source; they are usually repeats but may differ in a detail not shown here. Equal values may be shown once. The whole screen tested about 420,000 compounds, of which about 50,000 (12%) were called active. Entries that show only a call come without a potency. Another 26% or so got no clear call; they are omitted. Calls come from the whole dose curve; as a rule, active = well fitted inhibition curve with a large enough effect; inconclusive = small, poorly fitted or top-dose-only effect; inactive = flat fitted curve, though single readings scatter. Only a selection was taken, and actives are over-represented in it overall.
# Test: qHTS for Inhibitors of human tyrosyl-DNA phosphodiesterase 1 (TDP1): qHTS in cells in presence of CPT; note: nearly all actives have a fitted effect of over 55% in size
# Settings: chicken DT40 Tdp1-/-;hTDP1 cells + 20 nM CPT, ATP luminescence, 48 h; series mostly up to 46.2 µM
# In short: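 Chicken DT40 Tdp1-/- cells complemented with human TDP1, 400 cells/well, exposed to compounds plus 20 nM camptothecin for at least 48 h at 37 C; viability read as ATP content by CellTiter-Glo luminescence.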
# Potency is the fitted concentration of half-maximal effect.
SMILES,Potency,"activity change, negative = growth inhibition"
O=C(CN1CCN(CC(=O)Nc2ccc3c(c2)OCO3)CC1)Nc1ccc(F)cc1,inactive,
Cc1ccc(C(=O)NCC(=O)O)cc1S(=O)(=O)N1CCCCC1,inactive,
COc1ccc(C(=O)NC(=S)Nc2ccccc2N2CCN(S(C)(=O)=O)CC2)cc1OC,12.6 µM (active),
CS(=O)(=O)N1CCCC(C(=O)Nc2ccccc2C(F)(F)F)C1 (stereo not drawn),inactive,
Cc1cccc(N2CCN(C(=O)COCc3cc(-c4ccc5c(c4)OCO5)on3)CC2)c1C,inactive,
CC1Cc2cc(S(=O)(=O)CCC(=O)NCc3ccc(Cl)cc3)ccc2N1C(=O)C1CC1 (stereo not drawn),3.66 µM (active),
COc1cccc(NC(=O)CN(C)C(=O)CSC(=S)N2CCCC2)c1,inactive,
COC(=O)c1ccc(S(=O)(=O)N2CCc3ccccc3C2)cc1,inactive,
CC(=O)OC[C@H]1O[C@@H](O[C@H]2[C@H](O)[C@@H](OC(=O)c3ccccc3C(=O)O)[C@H](O)O[C@@H]2COC(C)=O)[C@H](O)[C@@H](OC(=O)c2ccccc2C(=O)O)[C@@H]1O,inactive,
O=C(c1cccs1)N1CCN(Cc2ccc3c(c2)OCO3)CC1,inactive,
COc1ccc(NC(=O)N2CC3(CCN(C(C)=O)CC3)C2)cc1,inactive,
CCOC(=O)c1c(-c2ccc(C)cc2)csc1/N=C(\C)C1=C(O)c2ccccc2C1=O,23.1 µM (active),
Cc1ccc(S(=O)(=O)c2nnn3c2nc(N2CCN(c4ccccc4F)CC2)c2cc(Cl)ccc23)cc1C,inactive,
Cc1ccc(C(=O)OCC(=O)N2CC(C)CC(C)C2)cc1S(=O)(=O)N1CCCCC1 (stereo not drawn),inactive,
CC(C)(C)Nc1c(N)c(=O)oc2ccccc12,inactive,
Cc1nc2ccccn2c(=O)c1NC(=O)c1cccs1,inactive,
COC1[C@H](OC(N)=O)C(O)[C@H](Oc2ccc3c(O)c(NC(=O)c4ccc(O)c(CC=C(C)C)c4)c(=O)oc3c2C)OC1(C)C (stereo partly drawn),inactive,
COC(=O)c1ccc(COC(=O)CNC(=O)c2cccc(OC)c2)o1,inactive,
CCOC(=O)c1cc(S(=O)(=O)NCCc2ccc(OC)c(OC)c2)cn1C,inactive,
COc1ccc(CNC(=O)c2ccc3c(c2)nc2n3CCOC2)c(OC)c1,inactive,
C#CCOc1ccc(/C=C2/C(=O)NN(c3ccccc3)C2=O)cc1OC,inactive,
O=C(c1ccccc1Cl)N(Cc1ccccc1F)N1C(=O)CCCC1=O,inactive,
CC1=C(C(=O)OC2CCCCC2)C(c2ccccc2F)NC(=O)N1 (stereo not drawn),inactive,
O[C@H]1CN(Cc2cccs2)[C@@H](c2ccc(Cl)cc2)C[C@@H]1n1cc(C2CC2)nn1,inactive,
CCc1ccc(NC(=O)c2cc(S(=O)(=O)N3CCCC(C)C3)cn2C)cc1 (stereo not drawn),inactive,
CCc1ccc(N2CC(C(=O)N3CCCCCC3)CC2=O)cc1 (stereo not drawn),inactive,

SMILES,Potency,"activity change, negative = growth inhibition"
N#Cc1nc(/C=C/c2ccc(F)cc2)oc1NCc1ccc(F)cc1,inactive,
COc1cccc(CNS(=O)(=O)c2cc3c(cc2C)n(C)c(=O)c(=O)n3C)c1,inactive,
C/C(=N\NC(=O)NC1CCCCC1)c1ccc(OC(F)F)cc1OC(F)F,23.1 µM (active),
CCCOC(=O)c1[nH]c2c(c1C)C(=O)CC(c1cc(OC)c(OC)c(OC)c1)C2 (stereo not drawn),9.2 µM (active),
CN1CCN(C(=O)c2cnn(-c3ccccc3)c2NC(=O)c2ccc([N+](=O)[O-])cc2)CC1,inactive,
CN(C(=O)c1cccc([N+](=O)[O-])c1)c1ccccc1C(=O)NCc1ccccc1,inactive,
Cc1cccc(C)c1NC(=O)CN1CCN(c2ccc(F)cc2)CC1,14.6 µM (active),
COc1ccc(Cn2ccnc2SCC(=O)NCc2ccco2)cc1,inactive,
O=C(/C=C/c1ccccc1)N/C(=C/c1ccccc1)C(=O)Nc1ccccc1O,inactive,
Cc1nc(=O)c(-c2ccccc2)c(C)n1-c1ccc(Br)cc1,inactive,
O=C(NCCc1ccc(Cl)cc1)c1cccc(N2CCCC2=O)c1,inactive,
O=C(COC(=O)c1ccccc1SCC(=O)NC1CCCCC1)NC1CCCCC1,inactive,
Cc1cccc(N=Nc2c(O)[nH]c3ccc(F)cc23)c1,inactive,
O=c1[nH]c2cccnc2n(CCNc2ncc(C(F)(F)F)cc2Cl)c1=O,inactive,
COc1cc(NC(=O)c2ccc(CNc3c(N4CCCC4)c(=O)c3=O)cc2)cc(OC)c1OC,inactive,
COc1ccc(CN(C)CCn2cc(C(=O)N3CCSCC3)nn2)cc1C,inactive,
CCCc1ccc(C(=O)[C@@H]2[C@@H](C(C)=O)N3c4ccc(F)cc4C=C[C@@H]3[C@@]23C(=O)Nc2ccccc23)cc1,23.1 µM (active),
CCN(CC)CCCN=Cc1c(O)n(-c2ccc(C)cc2)c(=O)c2ccccc12,inactive,
CN(CC(=O)Nc1c(Cl)cccc1Cl)C(=O)c1ccncc1,inactive,
CN(CC(=O)Nc1ccccc1C(F)(F)F)C(=O)Cc1ccccc1F,inactive,
COc1cc2c(cc1OC)CN(C(=O)c1cc(S(=O)(=O)N3CCCCC3)ccc1Cl)CC2,20.6 µM (active),
O=C(c1cccc(Br)c1)N1CCN(Cc2cc(=O)n3nc(-c4ccccc4)sc3n2)CC1,inactive,
CCOc1cc(C(C(=O)NCC2CCCO2)N(C(=O)Cn2nnc3ccccc32)c2cccc(OC)c2)ccc1O (stereo not drawn),inactive,
COC(=O)c1ccc([C@@H](O)[C@H](C)C(=O)CC(=O)OC(C)(C)C)cc1,inactive,
CC1(C(=O)NCC2CCOCC2)Cc2c(-c3cccc(C(N)=O)c3)ccnc2O1 (stereo not drawn),25.9 µM (active),
CC1=NN(c2ccc(Cl)c(C(=O)O)c2)C(=O)/C1=C/c1ccc(-c2ccccc2[N+](=O)[O-])o1,inactive,

SMILES,Potency,"activity change, negative = growth inhibition"
COc1ccc(NC(=O)C2=CC(c3ccc(OC)c(OC)c3)=NS(=O)(=O)N2C)cc1,23.1 µM (active),
CCOC(=O)C1(Cc2cccc(OC)c2)CCCN(C(=O)CCSC)C1 (stereo not drawn),inactive,
c1ccc(CCc2ccccn2)cc1,inactive,
O=C(OCC(=O)N1CCCC1=O)c1cc(S(=O)(=O)N2CCOCC2)ccc1Cl,inactive,
O=C(c1ccncc1)N1CCN(c2ccc3ccccc3n2)CC1,inactive,
O=C1C(Sc2cccc(F)c2)=C[C@@]2(O)CC[C@@H](O)[C@]1(Sc1cccc(F)c1)[C@H]2O,16.4 µM (active),
Cc1ccc(-n2cnc3cc(C(=O)NCCC4=CCCCC4)ccc32)cc1Cl,18.4 µM (active),
COc1ccc(CC(=O)Nc2ccc3c(c2)CCC3)cc1S(=O)(=O)N1CCOCC1,inactive,
CC(C)(C)c1nnc(N/N=C/c2ccc(O)cc2)n(N)c1=O,inactive,
O=C(CN1CCCCCC1)Nc1ccc(S(=O)(=O)N2CCCCC2)cc1,inactive,
CCCOc1ccccc1-c1nc(SCCC(=O)O)n[nH]1,inactive,
O=C(NC1=NCCS1)c1ccc(Cl)s1,inactive,
Fc1ccccc1C(c1nnnn1Cc1ccc2c(c1)OCO2)N1CCN(Cc2ccccc2)CC1 (stereo not drawn),14.6 µM (active),
O=C(O)C1CCCN1C1=NS(=O)(=O)c2ccccc21 (stereo not drawn),inactive,
Cc1ccc(S(=O)(=O)N(C)C)cc1NC(=O)C(C)OC(=O)c1ccc2ccccc2n1 (stereo not drawn),inactive,
COc1ccc(N2CCN(C(=O)C3CCN(S(=O)(=O)c4ccc(C)cc4)CC3)CC2)cc1,inactive,
CCN(CC(=O)Nc1c(F)cccc1F)C(=O)Cc1cccs1,inactive,
CCCOC(=O)c1[nH]c2c(c1C)C(=O)CC(c1cccs1)C2 (stereo not drawn),0.58 µM (active),
Cc1cc2nnc(SCC(=O)N3CCN(c4ccccc4)CC3)n2c(N)n1,inactive,
CC1(C(=O)Nc2cccc3c2CCCC3)CCN1C(=O)C1(c2ccccc2)CC1 (stereo not drawn),16.4 µM (active),
COc1ccc(C(=O)Oc2ccc(-c3nnco3)cc2)cc1S(=O)(=O)N1CCOCC1,inactive,
Cc1cc(Oc2ccccc2)nc(N2CCOCC2)n1,inactive,
O=C(Nc1nnc(S(=O)(=O)N2CCCCCC2)s1)c1cccc(Br)c1,5.8 µM (active) and 25.9 µM (active),
CCOC(=O)c1ccccc1CN1C(=O)c2ccccc2S1(=O)=O,inactive,
CCN1CCN(CC(=O)Nc2sc3c(c2C#N)CCC3)CC1,inactive,
CCCCC/C=C\C/C=C\CCCCCCCCCC(=O)O,,-5.48% [at 4.12 µM] (inactive)

SMILES,Potency,"activity change, negative = growth inhibition"
COc1ccc(C(=O)NC(C)Cn2nc(C)cc2C)cc1OC1CCN(C(C)=O)CC1 (stereo not drawn),inactive,
O=C(O)CCCCCCCCc1cn(CN2C(=O)c3ccccc3C2=O)nn1,inactive,
Cc1ccc(C(=O)N(CC(=O)NC2CCCC2)c2ccc(F)cc2)s1,inactive,
CCc1c(O)nc(SCC(=O)N2CCCCC2)n(-c2ccccc2C)c1=O,inactive,
CC(C)(C)c1ccc(C(=O)NNC(=O)Cc2ccccc2)cc1,inactive,
COc1ccc(N2CCN(c3nc(-c4ccccc4F)nc4ccccc34)CC2)cc1,20.6 µM (active),
COc1ccc(Nc2nc(Cl)nc(NCc3ccco3)n2)cc1,inactive,
COC(=O)COc1ccc2oc(=O)cc(C)c2c1,inactive,
O=C(Nc1ncc([N+](=O)[O-])s1)C1COc2ccccc2O1 (stereo not drawn),14.6 µM (active),
COc1ccc(N2CCN(C(C)=C3C(=O)c4ccccc4C3=O)CC2)cc1,inactive,
COc1ccc(CNC(=O)c2cc3c(=O)[nH]c4ccccc4c3s2)cc1,inactive,
CCOCCC(=O)Nc1ccc2c(c1)c(=O)n(C)n2-c1ccc2ccccc2c1,1.46 µM (active),
CC[n+]1cc(C)ccc1/C=C/c1ccc(N(C)C)cc1,0.0291 µM (active),
CC(=O)Nc1ccc(NC(=O)C2CCCN2S(=O)(=O)c2cccc(C(F)(F)F)c2)cc1 (stereo not drawn),inactive,
CN(C)c1ccc(/C=N/NC(=O)c2ccc(Cn3cc(Br)cn3)o2)cc1,inactive,
COc1cccc(CNc2nc(NCc3cccs3)nc3ccsc23)c1,23.1 µM (active),
O=C(COc1cccc(Cl)c1)NCc1ccccc1,inactive,
O=C(CCc1ccccc1)Nc1ccc(NC(=O)C2CCCCC2)nc1,inactive,
CC1CCN(S(=O)(=O)c2ccc(S(=O)(=O)NCc3cccnc3)cc2)CC1,inactive,
CCCCN1C(=O)CCC(C(=O)O)C1c1ccc(OC)cc1 (stereo not drawn),inactive,
CCCCCN(C(=O)CCC(=O)OCCOc1ccc(OC)cc1)c1c(N)n(CCCC)c(=O)[nH]c1=O,inactive,
CC1(C)CC(N(Cc2ccccc2)C(=O)Cc2ccccc2)CCO1 (stereo not drawn),inactive,
CNC(=O)N1c2ccccc2C=Cc2ccccc21,inactive,
O=C(O)C1=C[C@H](c2cccs2)C[C@H](OCCCCO)O1,inactive,
COc1cccc(NC(=O)C2CCN(c3cc(C)nc4c(-c5ccc(Cl)cc5)c(C)nn34)CC2)c1,inactive,
